Among the data in PubChem BioAssay (NCI) are growth values, retold here.

Test systems include T-47D breast; BT-549 breast; MDA-MB-435 melanoma; SW-620 colon; MCF7 breast; HCT-116 colon; HCC-2998 colon; KM12 colon.
Experiment in all cases: NCI-60 one-dose screen, 48 h (100 = growth as untreated, 0 = no growth, -100 = all killed)
Conditions in all cases: 10 µM

Compounds without any hit were thinned out: in the full panel of roughly 83,000, 20% have a hit.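 Results are percent growth after 48 hours of single-concentration exposure. 100 means growth as in untreated cells, lower positive values show inhibition; negative values down to -100 show cell death.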 A number with no mark means an inactive call. The source made the active and inactive calls. Rule for the calls: active = growth percent below 10; inactive = the rest.

Consider `O=C1/C=C/[C@@H](O)[C@@H]2C[C@@H](O)C[C@H]2/C=C/CCC[C@H](C(F)(F)F)O1`, for which the growth was -57.2% (active) in the test on T-47D breast; 15.8% with BT-549 breast; 6.68% (active) with MDA-MB-435 melanoma; -23.1% (active) with SW-620 colon; -64.2% (active) with MCF7 breast; -30.4% (active) with HCT-116 colon. The growth in the test with HCC-2998 colon was -36.5% (active); in the test on KM12 colon, 30%.

As to `O=C(O)COc1c(Cl)cc([N+](=O)[O-])cc1Cl`, the growth is 108% in the test on T-47D breast; 90% with BT-549 breast; 105% with MDA-MB-435 melanoma; 110% in the test on SW-620 colon; 94.7% in the test with MCF7 breast; 83.4% in the test with HCT-116 colon. The growth in the test on HCC-2998 colon is 101%; in the test on KM12 colon it was 98.1%.

Take `O=C1c2c(c(=O)[nH]c3ccccc23)CCN1Cc1ccccc1`: the growth in the test with T-47D breast is 86.1%; in the test on BT-549 breast, 87.1%; in the test on MDA-MB-435 melanoma it was 110%; in the test with SW-620 colon it was 105%; in the test on MCF7 breast it was 97.5%; in the test on HCT-116 colon, 94.8%. Also, the growth with HCC-2998 colon was 111%; in the test with KM12 colon, 114%.

For the compound `CS(=O)(=O)c1nccc(-c2c(-c3cccc(OCc4ccccc4)c3)nc3sccn23)n1`, the growth was 65% with T-47D breast; 54.9% in the test with BT-549 breast; 78.5% in the test with MDA-MB-435 melanoma; 47.1% in the test on SW-620 colon; 77.4% with MCF7 breast; 58.3% in the test on HCT-116 colon. Also, the growth with HCC-2998 colon was 32.4%; in the test on KM12 colon, 50.7%.

On to `COc1cc(/C=C2\CCCC3C2=Nc2ccccc2NC3c2cc(OC)c(OC)c(OC)c2)cc(OC)c1OC` (stereo not given), for which the growth with T-47D breast is 23.9%; with BT-549 breast, -16.4% (active); in the test on MDA-MB-435 melanoma, 3.26% (active); with SW-620 colon, 5.74% (active); with MCF7 breast, 36.9%; in the test on HCT-116 colon, -58.4% (active). For the same compound, the growth with HCC-2998 colon is -60.2% (active); in the test on KM12 colon, -65.3% (active).

Regarding `Nc1ccc(/C=N/Nc2ccnc3c(O)cccc23)c2cccnc12`, the growth was 98.3% in the test with T-47D breast; 80.2% in the test on BT-549 breast; 46.8% in the test on MDA-MB-435 melanoma; 7.41% (active) with SW-620 colon; 31.7% in the test on MCF7 breast; -0.0751% (active) with HCT-116 colon. For the same compound, the growth is 60.8% with HCC-2998 colon and 43.3% in the test with KM12 colon.

`CN(C)CCOc1cccc(-c2nc3sccn3c2-c2ccnc(S(C)(=O)=O)n2)c1`: the growth in the test on T-47D breast was 74.7%; in the test with BT-549 breast, 104%; in the test with MDA-MB-435 melanoma it was 96.8%; with SW-620 colon, 91.7%; in the test with MCF7 breast, 88.3%; in the test on HCT-116 colon, 92.6%. The growth in the test on HCC-2998 colon is 106%; with KM12 colon, 102%.

Regarding `O=C(O)c1ccc(-n2cc(CNc3ccc(Oc4ccccc4)cc3)c(-c3ccccc3)n2)cc1`, the growth in the test with T-47D breast was 75%; in the test with BT-549 breast, 83.1%; in the test on MDA-MB-435 melanoma, 94.2%; in the test on SW-620 colon it was 99.4%; with MCF7 breast it was 85.4%; in the test on HCT-116 colon, 88.5%. For the same compound, the growth with HCC-2998 colon is 120%; in the test on KM12 colon, 80.3%.

With `C#CCOc1c(OC)cc(C(=O)/C(C)=C/c2cccc(N=[N+]=[N-])c2)cc1OC`, the growth in the test on T-47D breast is 44.3%; with BT-549 breast, 11.4%; in the test on MDA-MB-435 melanoma it was -19% (active); in the test with SW-620 colon, 36.5%; in the test on MCF7 breast, 16.4%; with HCT-116 colon, 6.9% (active). In addition, the growth was 21.4% with HCC-2998 colon and 26.6% in the test on KM12 colon.

`CC(=O)Nc1ccc(S(=O)(=O)c2ccnc3cc(Cl)ccc23)cc1`: the growth in the test on T-47D breast is 72.5%; in the test with BT-549 breast, 94.9%; in the test on MDA-MB-435 melanoma, 73.9%; with SW-620 colon, 81.8%; with MCF7 breast it was 57.8%; in the test on HCT-116 colon, 78.7%. Further, the growth with HCC-2998 colon was 100%; in the test on KM12 colon it was 90.1%.

Turning to `CCN(CC)c1ccc(/C=C2\SC(=O)C(Nc3nnc(-c4cccnc4SCc4ccccc4)o3)C2=O)cc1` (stereo not given), the growth with T-47D breast was 50.3%; in the test with BT-549 breast, 59.3%; in the test on MDA-MB-435 melanoma, -24.6% (active); in the test with SW-620 colon it was 22.7%; in the test with MCF7 breast, 14.3%; in the test on HCT-116 colon, 5.84% (active). For the same compound, the growth is 4.15% (active) with HCC-2998 colon and 10.3% in the test on KM12 colon.

`CCCN1CN2C(=O)N3CN(CCC)CN4C(=S)N(C1)C2C34` (stereo not given): the growth in the test with T-47D breast is 90%; with BT-549 breast it was 89.5%; in the test on MDA-MB-435 melanoma it was 106%; in the test with SW-620 colon, 108%; in the test on MCF7 breast, 87.7%; with HCT-116 colon, 82.9%. Besides, the growth with HCC-2998 colon is 106%; in the test with KM12 colon, 101%.

Regarding `COc1ccc(/C=C2/SC(=S)NC2=O)c(OC)c1OC`, the growth in the test with T-47D breast is 63.2%; in the test on BT-549 breast it was 91.1%; in the test with MDA-MB-435 melanoma, 78.5%; with SW-620 colon, 93.9%; in the test with MCF7 breast it was 80.4%; in the test on HCT-116 colon, 85.8%. Further, the growth is 82.3% in the test on HCC-2998 colon and 93.3% in the test on KM12 colon.

`O=[N+]([O-])c1ccc(/C(=C/c2ccccc2)[n+]2ccccc2)cc1`: the growth in the test with T-47D breast was 112%; with BT-549 breast, 109%; in the test with MDA-MB-435 melanoma, 101%; in the test with SW-620 colon it was 103%; in the test on MCF7 breast, 98.7%; with HCT-116 colon, 107%. Besides, the figures for the growth in the test with HCC-2998 colon and in the test with KM12 colon were 126% and 125%, respectively.

As for `CC1C(=NC(=O)c2cnccn2)C(C)C(c2ccc(Cl)cc2)NC1c1ccncc1` (stereo not given), the growth with T-47D breast was 78%; in the test with BT-549 breast it was 95.4%; with MDA-MB-435 melanoma, 96.9%; in the test with SW-620 colon, 111%; with MCF7 breast, 91.3%; with HCT-116 colon it was 73.6%. For the same compound, the growth with HCC-2998 colon was 115%; in the test with KM12 colon, 95.8%.
